# Screening results: PubChem BioAssay, several laboratories
# Most compounds without a hit are left out; they make up all but 2.2% or so of the library.
# Ba/F3 V617F tox – reduced viability of JAK2V617F-dependent Ba/F3 cells, primary screen, JAK2V617F inhibitor project, cell-based, Ba/F3 EpoR-JAK2V617F, luminescence; ATP luminescence; actives 1.1% (n = 220,000); inhibition, % at 5.6 µM;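 active means inhibition above the campaign mean plus 3 SD over all tested compounds, cut at about 24% in these data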;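 further: cytokine-independent growth of Ba/F3 cells driven by EpoR plus mutant JAK2; 0% = DMSO-treated cells and 100% = JAK inhibitor I control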
# KLF5 inhibitor – KLF5 expression inhibitors, primary screen, DLD-1 cells, luminescence; DLD-1 KLF5 promoter-luciferase reporter; inhibition, % at 5 µM; actives 0.23% (n = 290,000);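 active means inhibition above a per-plate limit of that plate's mean compound inhibition plus 3 SD, cut at about 60% in these data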;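 further: 0% = DMSO wells and 100% = LY294002 at 200 µM; higher means less KLF5 promoter-driven luciferase light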
# BaF3 tox – parental Ba/F3 cell viability inhibition, counter-screen for JAK2V617F inhibitor project, murine pro-B, CellTiter-Glo luminescence | inhibition, % at 5.6 µM | CellTiter-Glo ATP luminescence | actives 1.1% (n = 220,000);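 active means inhibition above a per-campaign cutoff, the mean inhibition of all tested compounds plus 3 SD, cut at about 27% in these data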;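 further: 0% = DMSO wells and 100% = JAK Inhibitor I control wells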
# aSyn 5UTR inh – MLPCN primary screen, SNCA 5' untranslated region; alpha-synuclein 5'UTR reporter, inhibitor activity; inhibition, % (tested at 7.5 µM); actives 0.82% (n = 300,000); AID 1813, 2009; in the data active means inhibition above about 60%;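 further: H4 neuroglioblastoma cells stably carrying SNCA 5'UTR luciferase fusion; 0% = DMSO wells and 100% = positive control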
# APP 5UTR inh – inhibitors of APP translation via 5'UTR reporter, primary screen, APP 5'UTR luciferase, SH-SY5Y cells. SH-SY5Y APP 5'UTR-luciferase reporter, luminescence. inhibition, % at 2 µM. actives 0.82% (n = 190,000);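 active means inhibition above a set limit, derived from the sample mean plus 3 SD, cut at about 45% in these data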
# IEC-6 cytotox – cytotoxicity in IEC-6 intestinal epithelial cells, primary screen, cytotoxicity control for KLF5 inhibitor project, cell-based, luminescence; IEC-6 cytotoxicity, luminescence viability; inhibition, % at 5 µM; actives 0.78% (n = 290,000); AID 1825, 2009; in the data active means inhibition above about 22%;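 further: 0% = plate median of test compound wells and 100% = cytotoxic reference compound wells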
# Active calls of the source: *; ? = inconclusive; nt = not tested or not shown.
SMILES,Ba/F3 V617F tox,KLF5 inhibitor,BaF3 tox,aSyn 5UTR inh,APP 5UTR inh,IEC-6 cytotox
COc1ccccc1OCC(=O)/C=C1/N(C)c2ccccc2C1(C)C,6,-38,7,24,-7,-4
COc1ccc(Nc2nc3cc(C)ccc3cc2C#N)c(OC)c1,-3,0,3,10,92*,-3
COc1ccc(C(=O)C(CN2CCOCC2)c2ccccc2)cc1F (configuration not stated),93*,26,49*,-108,62*,6
Cc1ccnc(NC(c2cccnc2)c2ccc3cccnc3c2O)c1 (configuration not stated),2,6,4,-9,7,-2
N#CC(C#N)=C1C=CC=CN1/C(=C\c1ccccc1Cl)C(=O)c1ccccc1,3,-7,1,nt,92*,6
COc1cc(C(=O)OCC(=O)N2CCC(Cc3ccccc3)CC2)cc(OC)c1OC,nt,nt,nt,15,nt,nt
CC(=O)O[C@@]12CO[C@@H]1C[C@H](O)[C@@]1(C)C(=O)[C@H](O)C3=C(C)[C@@H](OC(=O)[C@H](O)[C@@H](NC(=O)OC(C)(C)C)c4ccccc4)C[C@](O)([C@@H](OC(=O)c4ccccc4)[C@H]21)C3(C)C,73*,68*,62*,72*,nt,87*
c1ccc(-c2nnc(NC3=NCCC3)o2)cc1,6,-92,7,-7,-122,-1
O=C(Nc1cc(=O)[nH]c(=O)[nH]1)c1cccc(Br)c1,12,8,37*,7,8,11
CCOC(=O)c1c(C)[nH]c2ccc(O)cc12,4,-1,5,-31,50*,-6
Cn1c(O)c(C=NCC2CCNCC2)c(=O)n(C)c1=O,6,-7,93*,25,-4,1
COc1ccc(NC(=O)c2ccc3c(=O)n(-c4ccc(OC)cc4OC)c(=S)[nH]c3c2)cc1,-2,-24,2,-5,-2,-1
O=C(CCN1CCCC1=O)NC1CCCc2c1cnn2-c1ccc(F)cc1F (configuration not stated),nt,-24,nt,-8,nt,8
CCOc1ccc(S(=O)(=O)N2CN3CCN(C3)C2)cc1,nt,-34,nt,-8,nt,-2
Oc1ccccc1/C=N/Nc1ncc(Br)cn1,3,-77,5,5,57*,-5
O=C(OCC(O)COc1ccccc1)c1ccc([N+](=O)[O-])cc1 (configuration not stated),nt,12,nt,9,nt,9
Cc1cnc(NC(=O)Nc2ccc(Cl)cc2)s1,92*,-127,72*,-187,28,29*
O=C(Nc1ccc([N+](=O)[O-])cc1)c1ccc(Cn2cc([N+](=O)[O-])cn2)cc1,46*,43,46*,79*,5,12
COc1ccc(-n2cc(-c3ccccc3)nc2SC)cc1,0,-47,7,-121,-76,-5
Cc1ccc(S(=O)(=O)CCC(=O)OCC(=O)Nc2ccc(N3CCOCC3)cc2)cc1,nt,nt,nt,7,nt,nt
O=C(O)c1ccc(N/N=C/c2ccc(OC(=O)c3cccc(Cl)c3)cc2)cc1,-1,-15,0,76*,nt,-2
C=CCn1cnc2c(oc3ccccc32)c1=O,nt,-23,nt,-20,nt,-1
COc1ccc(-c2cc(=O)c3c(OC)c(OC)c(OC)c(OC)c3o2)cc1OC,4,-19,-4,29,8,1
CCOc1ccc(S(=O)(=O)NCc2ccncc2)cc1NC(=O)c1ccccc1F,nt,-16,nt,-4,nt,3
Cc1ccc(-n2c(C)cc(C)c(C#N)c2=O)cc1Cl,2,8,7,7,62*,2
SMILES,Ba/F3 V617F tox,KLF5 inhibitor,BaF3 tox,aSyn 5UTR inh,APP 5UTR inh,IEC-6 cytotox
O=C(O)c1cccc(N/N=C/c2cccs2)c1,-1,-73,3,96*,9,4
O=C(NCc1ccc(Cl)cc1)c1ccc(NC(=O)C2CCCO2)cc1 (configuration not stated),nt,1,nt,4,nt,6
CC(=O)OCC[n+]1c(C)n(-c2ccccc2)c2ccc(Cl)cc21,-2,-28,12,10,-46,1
Nc1nc(Cl)nc(N(c2ccccc2)c2ccccc2)n1,1,0,3,2,-7,8
S=C(NCC1CCCO1)N1CCc2ccccc2C1 (configuration not stated),nt,-40,nt,-23,nt,4
Cc1cnc(NC(=O)COc2ccccc2Cl)s1,0,-29,4,82*,-100,5
CCOc1ccc(NC(=O)CCC(=O)c2ccc(OC)cc2)cc1,nt,-14,nt,0,nt,-1
CC(C)c1cc2c(c(O)c1O)[C@@]13CCCC(C)(C)C1CC2OC3=O (some centres not stated),nt,-5,nt,-126,nt,-1
CCCc1c(C)nn(C(=O)/C(C#N)=N/Nc2ccccc2[N+](=O)[O-])c1C,-2,-24,4,-34,-64,-1
COc1cc2c(cc1OC)C(c1ccc(Br)cc1)NCC2 (configuration not stated),nt,nt,nt,63*,nt,nt
CC(C)Oc1ncnc2c1[nH]c1ccccc12,0,-35,36*,-35,nt,6
Cn1c(=N)n(CC(=O)c2ccc(Br)cc2)c2ccccc21,nt,nt,nt,36,nt,nt
COc1ccc(CCNC(=O)c2ccccc2NC(=O)C2=C(C)OCCS2)c(OC)c1,nt,-19,nt,-3,nt,0
O=C(OCn1ncc(Br)c(Br)c1=O)c1c(F)cccc1F,74*,-39,67*,?,96*,11
O=C1c2ccccc2S(=O)(=O)N1Cc1nc2ccccc2s1,2,-9,4,112*,8,6
O=C1CC(=O)N(CCc2ccccc2)C(=O)N1CCc1ccccc1,1,-49,5,14,9,-1
C=CCn1c(O)c(N=NC(=S)Nc2ccccc2C)c2cc(S(=O)(=O)N3CCOCC3)ccc21,0,3,8,80*,34,9
COc1ccc(-c2ccc3nnc(SCC(N)=O)n3n2)cc1,4,-6,7,11,-27,3
CCOC(=O)C(C)/C(C)=N/NC(=O)c1cc2ccccc2cc1O (configuration not stated),2,-3,5,62*,-20,0
CCCc1noc2c1/C(=N\O)CC(c1ccccc1)C2 (configuration not stated),0,-11,4,-5,-10,8
O=C(/C=C\Nc1ccc2c(c1)OCO2)c1ccccn1,-1,-1,2,118*,-120,-7
N=c1c2c(n(Cc3ccc(F)cc3)c3c1CCC3)CCCC2,55*,13,57*,11,8,-1
CC(=O)Nc1nc(-c2ccc3ccccc3c2)cs1,nt,-140,nt,-143,nt,8
COc1cc(/C=N/NC(=O)c2ccc(COc3cc(C)ccc3C(C)C)cc2)cc(OC)c1O,-3,-33,2,37,14,5
COc1ccccc1N1CCN(C(=O)c2ccc3c(c2)NC(=O)C(CSCc2ccccc2C)N3)CC1 (configuration not stated),nt,-6,nt,-11,nt,0
CC(C(=O)OCC(=O)c1ccc(Br)cc1)N1C(=O)C2C3CCC(C3)C2C1=O (configuration not stated),nt,11,nt,-10,nt,5
Cn1cc(C(=O)N/N=C/c2c(O)ccc3ccccc23)ccc1=O,1,32,7,96*,50*,-6
